Compound activity as filed in PubChem.
TGFb SMAD3 inh – TGF-b pathway inhibition; AID 588855; Potency, µM (doses to about 46.1 µM), most hits filed as inhibitors; HepG2 CAGA-GFP TGF-b/SMAD3 reporter, GFP fluorescence, 18 h; TGF-beta stimulated, 500 pg/mL final; actives 1.2% (n = 410,000); further: nearly all actives have a fitted effect of over 65% in size
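Per well, imaged GFP fluorescence of HEPG2 CAGA-GFP cells gives the signal; cells get compound, then TGF-beta (500 pg/mL final), 18 h at 37 degrees C; %Activity versus -TGF-beta and +DMSO controls.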
IL1B secr inh – inflammasome signaling inhibition, IL-1 beta readout; THP-1 LPS/ATP IL-1B secretion, AlphaLISA, 16 h; active compounds read low; activity change, % at 57.5 µM; actives 4.7% (n = 360,000); AID 743279; in the data active means activity change below about -50%; inconclusive means mostly about -30% to -49%
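Secreted IL-1B measured by AlphaLISA bead assay after 16 h compound exposure of THP-1 cells; compounds (final up to 57.5 uM) added 1 h before LPS (250 ng/mL) and ATP (1.25 mM) stimulation; lower signal means less secretion.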
ATXN2 expr inh – inhibitors of ATXN2 expression | Potency, µM (doses to about 57 µM), hits mostly inhibitors | actives 0.72% (n = 360,000) | HEK-293 ATXN2-luciferase reporter, luminescence, 24 h; further: nearly all actives have a fitted effect of over 55% in size
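ATXN2-luciferase reporter cells (luciferase flanked by upstream and downstream ATXN2 gene portions) were treated 24 h at 37 °C with compounds at up to 57 uM. SteadyGlo luminescence gave expression; GF-AFC fluorescence gave viability.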
HepG2 viability – kills HepG2 cells in TGF-b inhibitor counter-screen; HepG2 CAGA-GFP viability, ATP luminescence, 18 h; Potency, µM (series often up to 46.1 µM), most hits filed as cytotoxic; actives 0.76% (n = 410,000)
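HepG2 CAGA-GFP cells (1000/well, DMEM with 1% FBS) received compound, then TGF-beta at 500 pg/mL final, and were incubated 18 hours at 37 degrees C. Viability was read by CellTiter-Glo luminescence. Media-only wells were set as complete cell-killing and DMSO as no toxicity.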
S2 tox – reduces viability in counter-screen for ATXN expression inhibitors. actives 0.49% (n = 400,000). S2 cells (HEK-293 line with an ATXN2-luciferase reporter) viability, CellTiter-Fluor protease fluorescence, 24 h. AID 651635. Potency, µM (series often up to 56.7 µM), actives largely listed as cytotoxic; further: nearly all actives have a fitted effect of over 40% in size
Large screens that a line does not name were inactive. The list is not random: actives were taken first. Their share in the collection is about 5.7%. Unless noted, the call rests on the fitted dose curve; in most records, active means well fitted curve in the direction sought with a large enough effect; inconclusive means small, poorly fitted or top-dose-only effect, or another doubt; inactive means no such curve, though single readings can be large; an effect the other way counts as inactive or inconclusive.

O=C(Nc1ccccc1C(F)(F)F)c1noc2c1CCCCC2	none (no result: IL1B secr inh)
CCOc1ccc(/C=C/c2nc(C#N)c(NCCc3ccccc3)o2)cc1	none (no result: IL1B secr inh, ATXN2 expr inh, S2 tox)
CN1CCCN(C(=O)c2cc(-c3cccc4ccccc34)nc3ccccc23)CC1	IL1B secr inh -63, S2 tox inconclusive
C[C@@H]1CCN(C(=O)[C@H](CCCN=C(N)N)NS(=O)(=O)c2cccc3c2NC[C@H](C)C3)[C@@H](C(=O)O)C1	none (no result: TGFb SMAD3 inh, IL1B secr inh, HepG2 viability)
O[C@@H]1CN(CC2CCCCC2)[C@@H](c2ccc(Cl)cc2)C[C@H]1n1cc(C2CC2)nn1	IL1B secr inh -51, ATXN2 expr inh inconclusive, S2 tox 20µM
CCOc1ccc(-c2[nH]ncc2-c2ccc(OC)c(OC)c2)c(O)c1	S2 tox inconclusive
O=C(Nc1ccc(Cl)cn1)C1CCN(c2ncnc3c2nc2n3CCCCC2)CC1	TGFb SMAD3 inh inconclusive, IL1B secr inh -91, ATXN2 expr inh inconclusive
O=C1c2ccccc2C(=O)N1c1ccc(O)cc1	none (no result: IL1B secr inh, ATXN2 expr inh, S2 tox)
COc1cc2ccccc2cc1C(=O)N/N=C/c1ccc2c(c1)OCO2	TGFb SMAD3 inh inconclusive, S2 tox inconclusive
CCOc1cc(-c2ccc(OC(=O)c3ccc(C)cc3)c(OC)c2)cc(=O)c2c(C)oc(C)c12	TGFb SMAD3 inh inconclusive (no result: IL1B secr inh, ATXN2 expr inh, S2 tox)
COc1cccc(/C=N/NC(=O)c2[nH]c(C)c(C(=O)N/N=C/c3cccc(OC)c3O)c2C)c1O	TGFb SMAD3 inh inconclusive, ATXN2 expr inh 14µM
Nc1ccc(S(=O)(=O)N2CCc3ccccc32)cc1	none
CCOC(=O)c1cc([N+](=O)[O-])c([N+](=O)[O-])cc1NC(C)=O	IL1B secr inh -81.4
CCOC(=O)c1c(NC(=O)c2cc(=O)c3ccc(C)cc3o2)sc(C)c1C	none (no result: IL1B secr inh)
CCOCCCNC(=O)C(c1ccccc1)N(Cc1cccs1)C(=O)c1ccccc1O (stereo unspecified)	none
O=C(COC(=O)c1ccccc1C(=O)c1ccccc1)NCCc1ccc(Cl)cc1Cl	IL1B secr inh -85.3
CCN(c1ccccc1)S(=O)(=O)c1ccc(OC)c(NC(=O)C2CC(=O)N(Cc3ccccc3)C2)c1 (stereo unspecified)	IL1B secr inh -53.8 (no result: ATXN2 expr inh)
Cc1cccc(NCc2nc3ccccc3n2CCOc2ccccc2C)c1	TGFb SMAD3 inh 11µM, ATXN2 expr inh inconclusive, S2 tox inconclusive (no result: IL1B secr inh)
NCCCn1c(C(=O)c2ccc(Cl)cc2)c2ccc([N+](=O)[O-])cc2[n+]1[O-]	TGFb SMAD3 inh 10µM, IL1B secr inh -60, ATXN2 expr inh inconclusive, S2 tox inconclusive
Cn1c(C2CCC2)nc2cc(C(=O)N3CCOc4ccccc4C3)cc(NC(=O)C3CCCO3)c21 (stereo unspecified)	none (no result: TGFb SMAD3 inh, IL1B secr inh, ATXN2 expr inh, HepG2 viability)
CCOC(=O)c1ccc(NC(=O)CN2C(=O)c3cccnc3Sc3ccccc32)cc1	none (no result: IL1B secr inh)
CC(=O)c1ccc(NC(=O)c2ccc([N+](=O)[O-])o2)cc1	TGFb SMAD3 inh 13µM, IL1B secr inh -98, HepG2 viability 16µM, S2 tox inconclusive (no result: ATXN2 expr inh)
COc1ccc2c(c1)CC/C(=C\c1ccc(OC)c(Cn3nc(C)cc3C)c1)C2=O	ATXN2 expr inh inconclusive
COc1ccc(-c2csc(NC(=O)Cc3ccccc3F)n2)cc1OC	TGFb SMAD3 inh inconclusive, IL1B secr inh -63.8
Cc1ccc(OCCCCCCN2CCNCC2)cc1	IL1B secr inh -90 (no result: S2 tox)
CCC(Sc1nnc(C)n2c1cc1occc12)C(=O)Nc1ccccc1OC (stereo unspecified)	none (no result: IL1B secr inh, ATXN2 expr inh, S2 tox)
CN(C)CCN(C(=O)c1ccc(S(=O)(=O)N2CCCC2)cc1)c1nc2ccc(Br)cc2s1	IL1B secr inh -55
COc1ccccc1OCC(=O)N(Cc1nc(-c2ccc(Cl)cc2)no1)C(C)C	none
O=C(c1ccc(OC2CCN(Cc3ccccc3C(F)(F)F)CC2)cc1)N1CCCCC1	TGFb SMAD3 inh inconclusive, IL1B secr inh -85
COc1ccc2[nH]cc(C(=O)CN3CC(C)CC(C)C3)c2c1 (stereo unspecified)	S2 tox inconclusive
C=C(C)COc1ccc(-c2[nH]ncc2Oc2ccc(OC)cc2)c(O)c1	TGFb SMAD3 inh inconclusive
CCCC(=O)NC1=C(Cl)C(=O)c2ccccc2C1=O	IL1B secr inh -101 (no result: S2 tox)
Cc1nn(C(=O)c2ccccc2)c(C)c1Sc1ccc(Cl)cc1	TGFb SMAD3 inh inconclusive, ATXN2 expr inh 25µM, S2 tox 28µM (no result: IL1B secr inh)
Cc1cc(Cl)c(OCCCN2CCCCC2)c(Br)c1	IL1B secr inh -79, S2 tox inconclusive
CC(C)c1nc(C(=O)N2CCc3c([nH]c4ccccc34)C2c2ccccn2)cs1 (stereo unspecified)	IL1B secr inh -64
O=c1cc(N2CCCCC2)c(-c2ccccc2)nn1Cc1ccccc1	TGFb SMAD3 inh inconclusive, IL1B secr inh -99.5 (no result: S2 tox)
C1=Cc2ccccc2/C1=C\c1cc2c3c(c1)CCCN3CCC2	none (no result: IL1B secr inh, ATXN2 expr inh, S2 tox)
CC(Oc1ccccc1)C(=O)Nc1ccc(C(N)=O)cc1 (stereo unspecified)	none
O=S(=O)(Nc1ccc(S(=O)(=O)Nc2ccccc2)cc1)c1ccccc1	none
